The values below come from ChEMBL document CHEMBL1201862, “PubChem BioAssay data set” (2004).

Screen size: about 56,000 sequences; about 2,900 (5.2%) were called active. Cut-off read from the data, not from the text of the source: active = GI50 up to about 1.1 µM and inactive = higher. The list is a sample of the results. Entries with a potency or affinity are not part of this list.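 How tested: cells in 96-well plates exposed to compound for 48 hours at five concentrations. GI50 = concentration required for 50% inhibition of growth.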

The assay concerns SK-OV-3. Put plainly: NCI tumour cell line growth inhibition, 48 h.
“[Bis(aminomethyl)tetramethylenesilane]tetrachloropaltinum(IV), CHEMBL2146189” came in with a GI50 of 6.97 µM.
The result for “cis-Bis[[(trimethylsilyl)methyl]amino]tetrachloroplatinum(IV), CHEMBL2146191” reads 17.6 µM; that for “[Bis(aminomethyl)ethylmethylsilane]tetrachloroplatinum(IV), CHEMBL2146192”, 13.1 µM.
CISPLATIN, CHEMBL11359: the GI50 was found to be 5.35 µM.
As for “[Bis(aminomethyl)dimethylsilane]dichloroplatinum (II), CHEMBL2146201”, the figure is greater than 100 µM; as for “mu-(1,7-nanodiamine-N,N')bis-(cis-aminedichloroplatimum (II)), CHEMBL2146215”, 64.9 µM.
As for “[Bis(aminomethyl)pentamethylenesilane]tetrachloropaltinum(IV), CHEMBL2146204”, the figure is 4.5 µM.
Substance “[Bis(aminomethyl)dimethylsilane]tetrachloroplatinum(IV), CHEMBL2146190” showed a GI50 of 12.8 µM.
As for “[Bis(aminomethyl)pentamethylenesilane]dichloropaltinum(II), CHEMBL2146202”, the figure is 5.12 µM.
The result for “[Bis(aminomethyl)diethylsilane]tetrachloroplatinum(IV), CHEMBL2146203” reads 1.69 µM; that for “[Bis(aminomethyl)tetramethylenesilane]dichloropaltinum(II), CHEMBL2146205”, 26.2 µM.
